Source: PubChem
AMA1-RON2 inh = disrupts binding of P. falciparum AMA1 to RON2; AlphaScreen AMA1-biotinylated RON2 peptide binding; Potency, µM (titrated, usually from 58.2 µM), without a hit: top-dose activity change, negative = inhibition, usual class: inhibitors; actives 0.2% (n = 360,000);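 also: 0% = vehicle wells and -100% = peptide control; nearly all actives have a fitted effect of over 45% in size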
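AMA1 (3D7) with his tag at 25 nM final met compounds first, then biotinylated RON2 peptide at 25 nM; detection used donor plus acceptor beads, 10 µg/mL apiece, read by AlphaScreen after 30 min at room temperature.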
Pf growth 96h = P. falciparum growth inhibition at 96 hour, primary screen for plastid delayed-death inhibitors; P. falciparum luciferase reporter growth, 96 h; Potency, µM (top dose mostly 28.7 µM), for the others: at the highest dose activity change, negative = inhibition, hits mostly inhibitors; actives 6.9% (n = 320,000); also: % is scaled to controls: 0 for no effect and ±100 for the full control effect
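Erythrocytes infected with luciferase-expressing P. falciparum were dispensed at 2% hematocrit and 0.05% parasitemia (final), then incubated with compounds 96 hours at 37 C in 5% CO2. Luminescence after detection reagent addition reported growth.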
SARS PLP yeast = SARS-CoV PLP inhibition in yeast; actives 0.19% (n = 330,000); S. cerevisiae expressing SARS-CoV PLpro, growth rescue; Potency, µM (titrated, usually from 32.9 µM), inactives show at the highest dose activity, positive = growth rescue, actives largely listed as activators; calls by dose curve; also: 0% is about no effect; nearly all actives have a fitted effect of over 55% in size
Pf growth 48h = P. falciparum growth inhibition at 48 hours (one generation); P. falciparum luciferase growth in erythrocytes, 48 h; Potency, µM (highest dose often 28.7 µM), without a hit: at the highest dose activity change, negative = inhibition, usual class: inhibitors; actives 5.9% (n = 310,000); AID 504832; also: % is scaled to controls: 0 for no effect and ±100 for the full control effect
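Luciferase-expressing P. falciparum in infected erythrocytes (2% hematocrit, 0.1% parasitemia final) in RPMI 1640/0.5% Albumax were exposed to compound for 48 hours at 37 C, 5% CO2; growth read as luminescence.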
Numbers without * were called inactive; [ ] = remark or other dose. A selection: hits, their analogues and other compounds. The true share with any hit is near 9.4%. Unless noted, calls follow the shape of the dose curve; as a rule, active = well fitted curve in the direction sought with a large enough effect; inconclusive = small, poorly fitted or top-dose-only effect, or another doubt; inactive = no such curve, though single readings can be large; an effect the other way counts as inactive or inconclusive. Potency is read from the fitted curve at half-maximal effect.

How did Cc1ccsc1C(=O)N(Cc1nnc(-c2ccccc2Cl)o1)C1CC1 do in these assays?
AMA1-RON2 inh: 4.2%; Pf growth 96h: inconclusive; SARS PLP yeast: -1.8%; Pf growth 48h: inconclusive

How did COc1cc2c(cc1Cl)/C(=C\CCN(C)C)c1ccccc1S2 do in these assays?
AMA1-RON2 inh: -25.8%; Pf growth 96h: 10.4µM*; SARS PLP yeast: -15.0%; Pf growth 48h: 10.4µM*

Results for C=CCNC(=O)c1ccccc1NS(=O)(=O)c1ccccc1 ?
AMA1-RON2 inh: -4.9%; Pf growth 96h: 9.28µM*; SARS PLP yeast: -2.9%; Pf growth 48h: -7.2%

How did O=C(CSc1nnc(-c2cccs2)n1-c1ccccc1)N1CCOCC1 do in these assays?
AMA1-RON2 inh: -11.0%; SARS PLP yeast: -0.1%; Pf growth 48h: -9.7%

What do the screens show for `OC1(c2cccs2)CN(c2ccc(Cl)cc2)C2=[N+]1CCCS2` (configuration not stated)?
AMA1-RON2 inh: 14.4%; Pf growth 96h: inconclusive; SARS PLP yeast: 1.1%; Pf growth 48h: -0.4%

Results for CCc1cc(=O)oc2cc(C)cc(OCC(=O)NC3CC3)c12 ?
AMA1-RON2 inh: 6.0%; Pf growth 96h: inconclusive; SARS PLP yeast: 13.5%; Pf growth 48h: 11.7µM*

What do the screens show for `O=C(Nc1ccccc1-c1ccccc1)NC1CCN(CC(=O)N2CCOCC2)CC1`?
AMA1-RON2 inh: -1.8%; Pf growth 96h: -45.5%; SARS PLP yeast: -3.2%; Pf growth 48h: 4.3%

How did COc1ccc(-c2cc(C(=O)NNC(=O)c3csc(N4CCOCC4)n3)c3ccccc3n2)cc1OC do in these assays?
AMA1-RON2 inh: 133.2%; Pf growth 96h: 13.1µM*; SARS PLP yeast: -1.7%; Pf growth 48h: inconclusive

How did O=C(OCc1nnc(-c2ccc(Cl)cc2)o1)c1ccncc1 do in these assays?
AMA1-RON2 inh: 36.0%; Pf growth 96h: 3.4%; SARS PLP yeast: -4.4%; Pf growth 48h: 12.9%

How did CCOC(=O)C1CCCN(C(=O)c2cc3cc4ccc(OC)cc4nc3o2)C1 (configuration not stated) do in these assays?
AMA1-RON2 inh: 4.7%; Pf growth 96h: 48.3%; SARS PLP yeast: -3.3%; Pf growth 48h: -18.9%

How did CCN(CC)CCN(Cc1cc2ccc(C)cc2[nH]c1=O)C(=O)NC1CCCCC1 do in these assays?
AMA1-RON2 inh: 8.7%; Pf growth 96h: 7.2%; SARS PLP yeast: 0.2%; Pf growth 48h: inconclusive

How did COc1cc(C2c3c(c(C)c(C)oc3=O)Oc3c(C)c(C)oc(=O)c32)ccc1OS(=O)(=O)c1ccc(C)cc1 do in these assays?
AMA1-RON2 inh: 35.0%; Pf growth 96h: 4.65µM*; SARS PLP yeast: 4.3%; Pf growth 48h: 5.86µM*

What do the screens show for `COC(=O)c1oc2ccc(Br)cc2c1-n1cccc1`?
AMA1-RON2 inh: 3.5%; Pf growth 96h: inconclusive; SARS PLP yeast: -1.8%; Pf growth 48h: 5.6%

What do the screens show for `Cc1ccccc1OCCC(=O)N(CC(C)C)c1c(N)n(Cc2ccccc2)c(=O)[nH]c1=O`?
AMA1-RON2 inh: 16.7%; Pf growth 96h: inconclusive; SARS PLP yeast: -12.8%; Pf growth 48h: 11.7µM*

How did O=c1[nH]c(C2CCN(S(=O)(=O)c3ccc4c(c3)OCCO4)CC2)nc2c1nnn2Cc1ccc(F)cc1 do in these assays?
AMA1-RON2 inh: -1.4%; Pf growth 96h: 6.9%; SARS PLP yeast: 1.9%; Pf growth 48h: 1.47µM*

What do the screens show for `COc1ccc(NC(=O)CSc2n[nH]c(=O)n2Cc2ccccc2)cc1Cl`?
AMA1-RON2 inh: -3.6%; Pf growth 96h: inconclusive; SARS PLP yeast: 1.1%; Pf growth 48h: -29.1%

How did Cc1cc(NCc2ccccn2)n2ncc(-c3ccccc3)c2n1 do in these assays?
AMA1-RON2 inh: 98.3%; Pf growth 96h: -68.5%; SARS PLP yeast: -2.5%; Pf growth 48h: 192.6%

Results for O=C(NC1CCCC1)C(c1ccncc1)N(C(=O)c1csnn1)c1ccc(Cl)cc1 (configuration not stated) ?
AMA1-RON2 inh: 3.0%; Pf growth 96h: inconclusive; SARS PLP yeast: 0.6%; Pf growth 48h: inconclusive

What do the screens show for `CC[n+]1cc(-c2ccccc2)nc(N2CCOCC2)n1`?
AMA1-RON2 inh: -20.5%; Pf growth 96h: -15.3%; SARS PLP yeast: 11.2%; Pf growth 48h: 2.33µM*

How did COc1ccc(OC)c(-c2cn(S(=O)(=O)c3ccccc3)nc2N)c1 do in these assays?
AMA1-RON2 inh: -6.9%; Pf growth 96h: 14.7µM*; SARS PLP yeast: 5.7%
